# High-throughput results (PubChem BioAssay)
# This excerpt belongs to a sample that is enriched for hits.
# Menin MLL FP FL: menin-MLL binding inhibition, fluorescein peptide | Fluorescence polarization, fluorescein-MLL peptide displacement from menin | FP activity change, % at 61.4 µM | 290,000 tested, under 10 active; active means well fitted curve in the direction sought with a large enough effect in the polarisation, not every such curve was filed as active; inconclusive means small, poorly fitted or top-dose-only effect, or effect the other way, or a change in a side signal; inactive means no such curve, though single readings can be large or run the other way; the % refers to the polarisation; further: % of control where 0% means no effect
# MLL CXXC-DNA inh: inhibitors of human MLL CXXC domain-DNA interaction. Q03164. MLL-CXXC / FITC-HOXA9 DNA fluorescence polarization. Potency, µM (titrated, usually from 115 µM), without a hit: top-dose activity change, negative = inhibition, most hits filed as inhibitors. hit rate 0.037% among 290,000; active means well fitted inhibition curve with a large enough effect in the polarisation, with a control signal flat, not every such curve was filed as active; inconclusive means small, poorly fitted or top-dose-only effect, or effect the other way, or a change in a side signal; inactive means no such curve, though single readings can be large or run the other way; the % refers to the polarisation; further: potency means the concentration at half of the fitted maximal effect
#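 Purified MLL-CXXC (added from a 7 uM solution) was preincubated 5 min at ambient with pinned compounds in 50 mM Tris-HCl pH 7.5, 50 mM NaCl, 1 mM DTT, 0.05% BSA. Fluorescein-labeled HOX-A9 DNA (50 nM solution) followed, 30 min, then polarization read.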
# GALK inh: inhibitors of human galactokinase. Purified GALK, Kinase-Glo residual ATP luminescence. Potency, µM (doses to about 57.5 µM), inactives show at the top dose activity change, negative = inhibition, usual class: inhibitors. hit rate 0.007% among 270,000; further: potency means the concentration at half of the fitted maximal effect; on the % scale 0 is the no-effect control and ±100 the full control effect
#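 Galactose (100 uM) and ATP (35 uM) were turned over by 5 nM GALK for 1 h at RT. Kinase-Glo Plus then converted the remaining ATP into a luminescent signal.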
# S-ASM inh: inhibitors of human secretory acid sphingomyelinase; Potency, µM (top dose mostly 57.5 µM), inactives show top-dose activity change, negative = inhibition, actives largely listed as inhibitors; placental ASM, HMU-PC fluorogenic substrate, 60 min; hit rate 0.006% among 340,000; AID 504937; P17405; further: potency means the concentration at half of the fitted maximal effect
#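 Fluorescence read-out (Ex 386 nm, Em 447 nm) after stopping the reaction at pH 10. Enzyme: ASM from human placenta; substrate HMU-PC0, 9 uM final; 60 min, 37 °C. Compound preincubation 10 min, ambient temperature.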
# Menin MLL FP TR: inhibitors of human menin-MLL interaction, mutant MLL peptide | Potency, µM (titrated, usually from 61.6 µM), without a hit: at the top dose FP activity change, negative = inhibition, hits mostly inhibitors | O00255 | Menin + Texas Red MLL mutant peptide, fluorescence polarization | hit rate 0.23% among 270,000; active means well fitted inhibition curve with a large enough effect in the polarisation, with a control signal flat, not every such curve was filed as active; inconclusive means small, poorly fitted or top-dose-only effect, or effect the other way, or a change in a side signal; inactive means no such curve, though single readings can be large or run the other way; the % refers to the polarisation; further: potency means the concentration at half of the fitted maximal effect; % of control where 0% means no effect
# Target sequence (O00255 whole entry, looked up): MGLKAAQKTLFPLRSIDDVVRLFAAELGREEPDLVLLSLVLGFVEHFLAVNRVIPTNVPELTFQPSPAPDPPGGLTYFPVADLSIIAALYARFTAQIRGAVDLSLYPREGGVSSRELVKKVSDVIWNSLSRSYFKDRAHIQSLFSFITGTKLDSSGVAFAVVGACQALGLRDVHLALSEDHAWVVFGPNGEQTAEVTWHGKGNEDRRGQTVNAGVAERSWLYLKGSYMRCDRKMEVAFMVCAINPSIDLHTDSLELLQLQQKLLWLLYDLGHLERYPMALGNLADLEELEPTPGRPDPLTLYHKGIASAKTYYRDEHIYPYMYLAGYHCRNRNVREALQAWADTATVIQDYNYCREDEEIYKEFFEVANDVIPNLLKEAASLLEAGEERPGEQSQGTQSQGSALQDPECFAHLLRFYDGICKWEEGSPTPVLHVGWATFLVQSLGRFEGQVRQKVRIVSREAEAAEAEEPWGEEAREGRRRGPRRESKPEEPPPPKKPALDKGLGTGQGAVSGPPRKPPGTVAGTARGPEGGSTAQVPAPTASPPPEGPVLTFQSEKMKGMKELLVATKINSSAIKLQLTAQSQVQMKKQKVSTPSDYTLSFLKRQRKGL
# MLL CXXC FP-Fl: disrupts human MLL CXXC domain binding to DNA | shares compounds with MLL CXXC-DNA inh | MLL CXXC-DNA binding, fluorescein FP | Potency, µM (doses to about 345 µM), for inactives: at the top dose activity change, negative = inhibition, hits mostly inhibitors | hit rate 70% among 200 | AID 624160; further: potency means the concentration at half of the fitted maximal effect; nearly all actives have a fitted effect of over 80% in size
# MLL CXXC FP-TR: disrupts human MLL CXXC domain binding to DNA, Texas Red | AID 624161 | MLL CXXC-DNA binding, Texas Red fluorescence polarization | Potency, µM (doses to about 345 µM), inactives show at the top dose activity change, negative = inhibition, actives largely listed as inhibitors | shares compounds with MLL CXXC-DNA inh | hit rate 40% among 200; further: potency means the concentration at half of the fitted maximal effect; on the % scale 0 is the no-effect control and ±100 the full control effect; nearly all actives have a fitted effect of over 75% in size
# MLL CXXC TRF: disrupts human MLL CXXC domain binding to DNA by HTRF. shares compounds with MLL CXXC-DNA inh. MLL CXXC-DNA binding, HTRF, biochemical. Potency, µM (series often up to 172 µM), for inactives: top-dose activity change, negative = inhibition, actives largely listed as inhibitors. hit rate 30% among 210; further: on the % scale 0 is the no-effect control and ±100 the full control effect; nearly all actives have a fitted effect of over 80% in size
# * hit, by the source's call; ? = inconclusive; · = no result given. Unless noted, the call rests on the fitted dose curve; in most records, active means well fitted curve in the direction sought with a large enough effect; inconclusive means small, poorly fitted or top-dose-only effect, or another doubt; inactive means no such curve, though single readings can be large; an effect the other way counts as inactive or inconclusive.
SMILES,Menin MLL FP FL,MLL CXXC-DNA inh,GALK inh,S-ASM inh,Menin MLL FP TR,MLL CXXC FP-Fl,MLL CXXC FP-TR,MLL CXXC TRF
Nc1ccc2ccccc2c1,·,·,·,3%,·,·,·,·
O=C(O)CC1OCC=C2CN3CCC45c6ccccc6NC4C1C2CC35 (stereo unspecified),-6,60%,5%,-2%,0%,·,·,·
CN1C(=O)C(c2ccc([N+](=O)[O-])cc2[N+](=O)[O-])C(=O)N(C)C1=O,4,40µM*,0%,-9%,40%,?,?,40%
COc1ccc2c(c1OC)C(=O)OC2c1c(O)n(Cc2ccc(F)cc2)c(=O)[nH]c1=O (stereo unspecified),8,13µM*,-4%,1%,50%,25µM*,113µM*,97µM*
O=c1[nH]c(=O)n(Cc2ccc(F)cc2)c(O)c1C=NCc1cccnc1,-1,2%,5%,6%,3%,·,·,·
CCCCCCCSc1cc(OC)c(CCN(C)C)cc1OC,1,?,-1%,-21%,7.1µM*,·,·,·
CN1[C@H]2CC(OC(=O)[C@H](CO)c3ccccc3)C[C@H]1[C@H]1O[C@H]12 (stereo partly specified),4,1%,·,·,1%,·,·,·
O=C(O)CCC(=O)NCCC1=c2ccccc2=N/C1=C\c1c(O)n(Cc2ccc(F)cc2)c(=S)[nH]c1=O,22,20µM*,-15%,9%,·,22µM*,56µM*,15µM*
O=[N+]([O-])c1ccc(Cl)c([N+](=O)[O-])c1,·,·,·,-9%,·,·,·,·
CCCCCCCCCCCCCCCCN,?,-3%,·,·,4%,·,·,·
CCn1nc(-c2ccccc2)nc2c(=O)n(C)c(=O)nc1-2,?,?,0.89µM*,-6%,2%,·,·,·
CCC(C(=O)O)C1CCC(C)C(C(C)C(O)C(C)C(=O)C(CC)C2OC3(C=CC(O)[C@@]4(CC[C@](C)(C5CC[C@@](O)(CC)C(C)O5)O4)O3)C(C)CC2C)O1 (stereo partly specified),?,-3%,·,·,-20%,·,·,·
Cc1nc2c(=O)n(C)c(=O)nc-2n(C)n1,3,-1%,?,4%,1%,·,·,·
CCCCOP(=O)(OCCCC)C(Nc1ccc(C(=O)OCC)cc1)c1ccncc1 (stereo unspecified),-14,12%,-3%,-16%,3.2µM*,·,·,·
Cc1ccc(N2C(=O)NC(=O)/C(=C\c3cc(C)n(-c4ccc(C(=O)O)cc4)c3C)C2=O)cc1,18,11%,3%,-2%,19%,·,·,·
Cc1c(Cl)cccc1N1C(=O)NC(=O)/C(=C\c2cc(C)n(-c3cccc(C(=O)O)c3C)c2C)C1=O,13,?,1%,3%,32%,7.1µM*,71µM*,-9%
Cc1ccc(N2C(=O)NC(=O)/C(=C\c3cc(C)n(-c4cc(C(=O)O)cc(C(=O)O)c4)c3C)C2=O)cc1,3,8.9µM*,·,10%,-7%,36µM*,40µM*,122µM*
O=C(O)c1ccc(-c2ccc3cc(C45CC6CC(CC(C6)C4)C5)c(O)cc3c2)cc1,0,·,·,·,?,·,·,·
CC1=C2C(=CO[C@H](C)[C@H]2C)C(=O)C(C(=O)O)=C1O,1,·,·,·,-14%,·,·,·
CCOP(=O)(OCC)C(O)c1cccnc1 (stereo unspecified),4,1%,-1%,4%,·,·,·,·
NC1CCCC[C@@H]1N (stereo partly specified),-6,·,·,·,-18%,·,·,·
CC[C@@H](CO)NC(=O)[C@@H]1C=C2c3cccc4[nH]cc(c34)C[C@H]2N(C)C1,?,·,·,8%,9%,-16%,8%,31%
Cc1cc(/C=C2\C(=O)NC(=O)N(Cc3ccco3)C2=O)c(C)n1-c1ccc(C(=O)O)cc1,13,28µM*,0%,1%,·,1.4µM*,142µM*,-14%
O=C(O)CC1OCC=C2CN3CCC45C6=CC(=O)C(=O)C([N+](=O)[O-])=C6NC4C1C2CC35 (stereo unspecified),2,?,10µM*,-2%,·,·,·,·
O=C(c1cc(-c2ccc(Cl)cc2)n(-c2ccc(Cl)cc2Cl)n1)N1CCOCC1,4,0%,-4%,28µM*,?,·,·,·
SMILES,Menin MLL FP FL,MLL CXXC-DNA inh,GALK inh,S-ASM inh,Menin MLL FP TR,MLL CXXC FP-Fl,MLL CXXC FP-TR,MLL CXXC TRF
C=CC(C)(C)c1c2c(c(O)c3c(=O)c4ccc(O)c(O)c4oc13)C=CC(C)(C)O2,4,·,·,·,?,·,·,·
Cc1cc(/C=C2\C(=O)NC(=O)N(c3cccc(F)c3)C2=O)c(C)n1-c1ccc(C(=O)O)c(Cl)c1,?,13µM*,-4%,-1%,23%,12%,89µM*,-7%
Cc1cc(/C=C2/C(=O)NC(=O)N(c3ccccc3)C2=O)c(C)n1-c1ccc(F)cc1,·,·,·,-3%,·,·,·,·
Cc1cc(/C=C2\C(=O)NC(=O)N(Cc3ccccc3)C2=O)c(C)n1-c1ccc(Cl)c(C(=O)O)c1,?,?,1%,-3%,36%,·,·,·
CC(=O)C[C@H](c1ccccc1)c1c(O)c2ccccc2oc1=O,0,·,·,·,-6%,·,·,·
Cc1cc(/C=C2\C(=O)NC(=O)N(Cc3ccccc3Cl)C2=O)c(C)n1-c1ccc(C(=O)O)cc1,18,?,1%,-24%,?,14µM*,50µM*,?
O=C1C(=O)c2ccccc2-c2ccccc21,0,?,3.2µM*,-3%,?,·,·,·
C[n+]1c2cc(N)ccc2cc2ccc(N)cc21,?,?,·,3%,-9%,0.63µM*,142µM*,97µM*
Cc1cc(=O)oc2c(C)c(OC3CCCCC3=O)ccc12 (stereo unspecified),2,15%,-2%,59%,4%,·,·,·
O=C1NC(=O)C(=Cc2cn(CCOc3ccc4c(c3)OCO4)c3ccccc23)C(=O)N1,?,35µM*,-6%,-9%,-11%,159µM*,?,-10%
Cc1cc(/C=C2\C(=O)NC(=O)N(c3ccc(F)cc3)C2=O)c(C)n1-c1ccc(C(=O)O)cc1,?,?,4%,-6%,7%,36µM*,100µM*,-12%
